According to PubChem BioAssay AID602438 (Sanford-Burnham Center for Chemical Genomics, 2012):
The whole screen tested about 360,000 compounds, of which about 3,100 (0.86%) were called active. The list comes from a sample in which actives are over-represented; it also holds similar structures and randomly drawn compounds. Values without a mark were called inactive.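 Rule for the calls: active = inhibition or corrected inhibition above about 18%, plus a signal ratio from 0.5 to 1.5 (limit read from the data, passing the limit was not always enough); inactive = the rest.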

These compounds were tested against Neuropilin-1 (Homo sapiens) (UniProt O14786) (assay: NRP-1/CendR peptide interaction modulators – biochemical, fluorescence polarization, uHTS, primary screen (AID 602438)). Details: FAM-RPARPAR peptide binding to NRP-1, fluorescence polarization; at 25 µM; active compounds read high.
Neuropilin-1 (Homo sapiens), sequence (O14786 whole entry, looked up): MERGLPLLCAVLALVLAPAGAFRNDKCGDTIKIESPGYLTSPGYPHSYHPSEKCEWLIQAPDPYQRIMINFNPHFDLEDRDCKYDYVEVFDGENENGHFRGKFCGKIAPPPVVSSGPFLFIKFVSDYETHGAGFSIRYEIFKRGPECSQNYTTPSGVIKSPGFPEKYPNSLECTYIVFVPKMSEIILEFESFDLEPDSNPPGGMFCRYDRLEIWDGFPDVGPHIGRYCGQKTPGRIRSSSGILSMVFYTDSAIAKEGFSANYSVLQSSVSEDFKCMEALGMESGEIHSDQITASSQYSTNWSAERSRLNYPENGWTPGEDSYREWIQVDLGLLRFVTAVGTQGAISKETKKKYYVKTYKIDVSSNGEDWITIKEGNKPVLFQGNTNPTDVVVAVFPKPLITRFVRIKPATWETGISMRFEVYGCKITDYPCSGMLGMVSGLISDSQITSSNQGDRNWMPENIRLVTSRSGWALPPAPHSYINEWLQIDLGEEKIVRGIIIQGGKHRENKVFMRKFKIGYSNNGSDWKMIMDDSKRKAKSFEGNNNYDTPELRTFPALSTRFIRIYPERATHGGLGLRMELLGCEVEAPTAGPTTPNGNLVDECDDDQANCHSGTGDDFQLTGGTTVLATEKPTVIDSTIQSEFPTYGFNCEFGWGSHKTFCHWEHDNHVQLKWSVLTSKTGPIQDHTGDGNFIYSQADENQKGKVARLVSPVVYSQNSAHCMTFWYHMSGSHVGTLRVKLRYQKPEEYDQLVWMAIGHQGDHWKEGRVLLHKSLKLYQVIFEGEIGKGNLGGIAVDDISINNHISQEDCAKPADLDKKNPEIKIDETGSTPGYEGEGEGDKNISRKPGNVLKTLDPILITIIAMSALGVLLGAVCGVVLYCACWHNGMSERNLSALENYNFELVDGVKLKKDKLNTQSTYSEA
Compound `CN(C)CCOC(=O)C(c1ccccc1)C1(O)CCCC1` (stereo not drawn) has an inhibition of 5.3%.
For `Nn1c(SCC(=O)NC(=O)NC2CCCC2)nnc1-c1ccccc1F`, the inhibition was -0.3%.
For `CCOC(=O)C1=CC[C@@H](c2ccncc2)N(S(=O)(=O)c2ccc(C)cc2)C1`, the inhibition was 13.9%.
With `CCOC(=O)c1c(NC(=O)CCl)sc(C(=O)N(CC)CC)c1C` the inhibition was -0.5%.
For `Cc1cc(/C=N/NC(N)=O)c(C)n1C1CCCCC1`, the inhibition was -11.5%.
Work on `COc1ccc(N(CC(=O)NCCSCc2cccc(Cl)c2)S(C)(=O)=O)cc1` yielded an inhibition of -7.7%.
`COc1ccc(C2=Nn3c(nnc3-c3ccccc3OC)SC2)cc1OC1CCCC1` showed an inhibition of 2.4%.
Compound `CCNC(=O)N(CC)C[C@H]1N[C@@](CC)(C(=O)OC)[C@H]2C(=O)N(Cc3ccccc3)C(=O)[C@@H]12` has an inhibition of -9.5%.
`CC1COc2ccccc2N1S(=O)(=O)c1ccccc1` (stereo not drawn) gave an inhibition of 8.8%.
Compound `CCCCc1c(-c2ccc(Br)cc2)ncn1CCc1ccccc1OC` has an inhibition of 12.7%.
For `CCOc1c2ccc(C(=O)NC3CCCc4ccccc43)cc2nn1CC` (stereo not drawn), the inhibition was 22.9% (active).
In the case of `COc1cccc(OC)c1C(=O)N1CCN(Cc2cccnc2)CC1`, the inhibition is reported as 1.8%.
With `CCOC(=O)c1cc2n(c1N)-c1ccccc1C2=O` the inhibition was 29.5% (active).
`Cc1ccc(C2=Nc3c(ccc4ccccc34)C(c3ccncc3)=NN2)cc1` was tested, and the inhibition was 25.8% (active).
`O=C(CSc1nnc(-c2cnccn2)n1Cc1ccco1)c1ccc(Cl)c(Cl)c1` showed an inhibition of 3.3%.
For `NC(=O)CSc1nnc(-c2cccc(S(=O)(=O)N3CCOCC3)c2)o1`, the inhibition was -9.5%.
`O=C(Oc1ccc([N+](=O)[O-])cc1)c1ccc2ccccc2n1` showed an inhibition of 6.3%.
Work on `CC(=O)C1=CCC(c2ccccc2)N(S(=O)(=O)c2ccc(C)cc2)C1` (stereo not drawn) yielded an inhibition of -3.9%.
In the case of `CCc1nc2c(OCc3ccc(C(=O)OC)cc3)cccn2c1N(C)C(=O)C(C)C`, the inhibition is reported as 13.8%.
`O=C(OCc1ccc([N+](=O)[O-])cc1)c1ccccn1` was tested, and the inhibition was 28.2% (active).
`COc1ccccc1N(CCOc1ccccc1)S(=O)(=O)c1ccccc1` was tested, and the inhibition was 26.1% (active).
`CC(NC(=O)c1cc2cc(Cl)ccc2oc1=N)c1ccccc1` (stereo not drawn) gave an inhibition of -11%.
For `O=C1OC[C@@H]2CCCN2C(=O)[C@H](CC(=O)N(CCO)Cc2ccccc2)C/C=C\CC[C@@H]1Cc1ccc(F)cc1`, the inhibition was 4.4%.
`CCN(CC(=O)Nc1c(F)cccc1F)C(=O)c1ccc(-c2ccccc2)cc1` was tested, and the inhibition was 4.3%.
With `CCOC(=O)C1(O)CC(C)=NN1C(=O)c1cccc(Br)c1` (stereo not drawn) the inhibition was 26.7% (active).
Work on `CC(NCc1nc2ccccc2n1C)C12CC3CC(CC(C3)C1)C2` (stereo not drawn) yielded an inhibition of -3.5%.
`COc1nc(OC)nc(N(C)CCO)n1` was tested, and the inhibition was 14.8%.
`COc1ccc(C(C(=O)NCc2ccccc2)n2c(=O)c(-c3ccccc3)nc3ccccc32)cc1` (stereo not drawn) showed an inhibition of -0.4%.
In the case of `CCC(C(=O)OC)n1cnc2scc(-c3ccc(C)cc3)c2c1=O` (stereo not drawn), the inhibition is reported as 91.3% (active).
For `CCOC(=O)C1=C(c2ccccc2)NC(=O)NC1c1cc(OC)c(OC)cc1OC` (stereo not drawn), the inhibition was -1.4%.
In the case of `Cc1nonc1NC(=O)c1oc2ccccc2c1C`, the inhibition is reported as 7.8%.
For `COc1cc(NC(=O)COC(=O)c2ccc([N+](=O)[O-])s2)cc(OC)c1OC`, the inhibition was -5.2%.
For `CC(NCc1ccccc1OC1CCCC1)c1ccccc1` (stereo not drawn), the inhibition was -0.1%.
With `CCOc1ccc(NC(=O)COc2ccc(C(=O)NC3CCCc4ccccc43)cc2OC)cc1` (stereo not drawn) the inhibition was -6.4%.
`Cc1ccc(CC2CC(=O)N(c3cc(C)ccc3C)C2=O)cc1` (stereo not drawn) was tested, and the inhibition was 50% (active).
For `COC(=O)c1c(NC(=O)COC(=O)[C@@H](NS(=O)(=O)c2ccccc2)C(C)C)sc2c1CCC2`, the inhibition was -8.2%.
Work on `CCOc1ccc(CCNC(=O)C2=C(C)C(=O)OC23CCC(C)CC3)cc1OCC` (stereo not drawn) yielded an inhibition of -1.3%.
For `Oc1ccc(-c2nncn2-c2ccccc2)cc1`, the inhibition was 2.8%.
`O=C(c1cccc(F)c1)N1CCN(c2ccc([N+](=O)[O-])c(N3CCCCC3)c2)CC1` was tested, and the inhibition was 44.3% (active).
In the case of `Cc1ccc(S(=O)(=O)NC(C)C(=O)NCc2ccc(Cl)cc2)cc1` (stereo not drawn), the inhibition is reported as -8.1%.
In the case of `CC(C)Cc1nc(Nc2ccc(S(=O)(=O)N3CCCC3)cc2)c2nnn(Cc3ccccc3)c2n1`, the inhibition is reported as -9.8%.
In the case of `CC(C)(C)NC(=O)C(=O)NCc1ccncc1`, the inhibition is reported as -1.7%.
In the case of `Nn1c(SCC(=O)NC2CCCC2)nnc1-c1ccccc1F`, the inhibition is reported as 6.4%.
`Cc1ccc(F)c(S(=O)(=O)NC(=O)C2(C)CCN2C(=O)CCc2cccs2)c1` (stereo not drawn) showed an inhibition of 0.1%.
With `CC(=O)NNc1cc(=O)c2c(=O)n(C)c(=O)n(C)c2[nH]1` the inhibition was 21.9% (active).
`C=C(C)C1CC=C(C)/C(=N\NC(=O)CNc2ccccc2OC)C1` (stereo not drawn) was tested, and the inhibition was 20.9% (active).
Work on `COc1ccc(NC(=O)C2C3CCC(O3)C2C(=O)O)cc1OC` (stereo not drawn) yielded an inhibition of 4.9%.
In the case of `CC1C(=O)N(Cc2ccccc2)c2ccccc2N1C(=O)c1ccccc1` (stereo not drawn), the inhibition is reported as 1.5%.
`COC(=O)Nc1ncc(CN2CCCCC2)s1` showed an inhibition of 6.1%.
`COc1ccc(CCN=C2SCC(=O)N2C)cc1OC` showed an inhibition of 0.9%.
In the case of `O=C(Cc1ccccc1Cl)N1CCN(c2ccccn2)CC1`, the inhibition is reported as -9.5%.
`CCc1ccc(-c2nc(SCC(=O)NC3CCCC3)n[nH]2)cc1` gave an inhibition of -8.8%.
With `Cc1ccc(C(C(=O)NCC2CCCO2)N(C(=O)c2snc(C(N)=O)c2N)c2ccc(C(C)C)cc2)o1` (stereo not drawn) the inhibition was -5.9%.
For `Cc1nc2ccc(C(=O)O)cc2[nH]1`, the inhibition was 24.6% (active).
Work on `CCOc1ccc2c(c1)C(c1ccc(C)cc1)=NNC(c1ccc(C)cc1)=N2` yielded an inhibition of 5.9%.
Compound `COC(=O)C1[C@H]2SC(C)(C)C(C(=O)OC)N2C(=O)N1Cc1nc2ccccc2s1` (stereo partly drawn) has an inhibition of 4.5%.
`COc1ccccc1-c1nnc2n1N=C(c1ccc(OC(F)F)c(OCC3CC3)c1)CS2` was tested, and the inhibition was 18.8% (active).
`CCN(CC)C(=O)CSC(Nc1cccc(F)c1)=C(C#N)C#N` showed an inhibition of -180%.
`COC(=O)c1cccc(N(C(=O)CNC(=O)c2cccs2)C(C(=O)NCC2CCCO2)c2ccc(OC)c(OC)c2)c1` (stereo not drawn) was tested, and the inhibition was 6.4%.
Compound `CC(NCCO)C(=O)C12CC3CC(CC(C3)C1)C2` (stereo not drawn) has an inhibition of 6.1%.
With `O=C(c1ccc(F)cc1)C1CCN(Cc2cn[nH]c2-c2ccccc2)CC1` the inhibition was -10.4%.
Work on `CCOC(=O)CSc1nncc2ccc(OC)c(OC)c12` yielded an inhibition of -16.1%.
In the case of `O=[N+]([O-])c1cc2ccccc2nc1-c1ccccc1`, the inhibition is reported as 20.7% (active).
`CC(=O)N/C(=C\c1ccccc1)C(=O)OC(C)C(=O)N(C)c1ccccc1` (stereo not drawn) was tested, and the inhibition was 6.8%.
`Cc1ccc([C@@H]2CC=C(C(=O)O)[C@H](c3cccc(Cl)c3)N2S(=O)(=O)c2ccc(C)cc2)cc1` was tested, and the inhibition was -10.9%.
`CCCCNC(=O)C1(O)c2ccccc2NC(=O)N1c1ccc(Cl)cc1` (stereo not drawn) was tested, and the inhibition was 3.9%.
For `CCCCC1=CC2=CC(=O)C(C)(OC(=O)CC)C(=O)C2=CN1CCCOC(C)C` (stereo not drawn), the inhibition was 29.4% (active).
In the case of `Cc1ccc(-c2noc(C3CCCN(C(=O)c4cccc(Cl)c4)C3)n2)o1` (stereo not drawn), the inhibition is reported as 3.6%.
Compound `COc1ccc(-c2oc3ncnc(NCCCO)c3c2-c2ccc(OC)cc2)cc1` has an inhibition of 4.1%.
`CCOc1ccc(NC(=O)CC(Cc2ccc(Cl)cc2)C(=O)O)cc1` (stereo not drawn) gave an inhibition of 1.1%.
In the case of `COC(=O)Cc1ccc(OCC(=O)Nc2ccc(OC(F)(F)F)cc2)cc1`, the inhibition is reported as 1.7%.
With `CCOc1ncccc1C(=O)Nc1ccc(S(=O)(=O)Nc2nc(C)cc(C)n2)cc1` the inhibition was -0.6%.
`COc1ccc(C(=O)COC(=O)COc2ccc(C)c(C)c2)cc1` was tested, and the inhibition was 33.9% (active).
`Cc1cc(C)c(S(=O)(=O)N2C=CC(C(F)(F)F)=NCC2)c(C)c1` gave an inhibition of 3.5%.
Compound `O=C(CSc1nnc2n1CCCN2)c1ccccc1` has an inhibition of -7.7%.
For `CCOC(=O)CSc1ccccn1`, the inhibition was 2.8%.
`O=[N+]([O-])c1ccc(NC(=S)N2CCN(c3ccccn3)CC2)cc1` showed an inhibition of 5%.
In the case of `O=C(C1CCCN1S(=O)(=O)c1ccc(Br)cc1)N1CCOCC1` (stereo not drawn), the inhibition is reported as 6.9%.
Work on `CCCOc1ccc(/C(O)=C2/C(=O)C(=O)N(CCN(C)C)C2c2ccc(OC)c(OC)c2)cc1` (stereo not drawn) yielded an inhibition of 1.7%.
`Cc1ccc2cccc([N+](=O)[O-])c2n1` gave an inhibition of -4.4%.
`CCOC(=O)C1(Cc2ccccc2C(F)(F)F)CCN(C(=O)c2cc(C)n(C)n2)CC1` was tested, and the inhibition was -5.9%.
With `O=S(=O)(c1ccc(Br)cc1)c1nc(-c2ccccc2)oc1N1CCOCC1` the inhibition was 0.9%.
Compound `Cc1nnc(CN(C)Cc2cn[nH]c2-c2ccc(-c3ccccc3)cc2)o1` has an inhibition of -2.9%.
`CCOC(=O)N1CCN(C(=O)Cn2cnc3ccccc3c2=O)CC1` was tested, and the inhibition was 3.1%.
`Cc1ccccc1Cn1c(C)c(C(=O)NCc2cccc(C(F)(F)F)c2)sc1=O` gave an inhibition of -0.6%.
In the case of `C[C@@H]1CN([C@H](C)CO)C(=O)CCCn2cc(nn2)CO[C@H]1CN(C)S(C)(=O)=O`, the inhibition is reported as -4.3%.
For `CC1C(C)N(C(=O)CCl)c2ccccc2N1C(=O)CCl` (stereo not drawn), the inhibition was 27.7% (active).
For `COC(C[C@@H](O)C[C@@H](O)[C@H](C)OCc1ccccc1)OC`, the inhibition was 17.1%.
